High-throughput results from PubChem.
The sample as a whole holds a higher share of hits than the screen did.
RVFV N-RNA FP = inhibitors of Rift Valley Fever Virus nucleocapsid-RNA interaction; % bound, % (concentration not given with the values); P21700; 0.1% of 20,000 active; RVFV N-RNA binding, fluorescence polarization; active compounds read low; in the data active means % bound below about 75%
Target sequence (P21700 whole entry, looked up): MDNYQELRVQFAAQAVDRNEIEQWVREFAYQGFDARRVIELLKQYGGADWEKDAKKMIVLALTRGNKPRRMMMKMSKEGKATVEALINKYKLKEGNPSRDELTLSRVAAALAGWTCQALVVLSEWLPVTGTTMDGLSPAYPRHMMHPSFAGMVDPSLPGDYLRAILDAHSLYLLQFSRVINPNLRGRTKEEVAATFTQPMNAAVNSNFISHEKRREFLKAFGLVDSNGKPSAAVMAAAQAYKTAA
* hit, by the source's call; ! = repeats disagree.

SMILES	RVFV N-RNA FP
N#Cc1ccc(-c2cccc(Cl)c2Cl)o1	91
Cc1ccc(C(=O)Nc2ccc(S(=O)(=O)O)c3cc(S(=O)(=O)O)cc(S(=O)(=O)O)c23)cc1NC(=O)c1cccc(NC(=O)Nc2cccc(C(=O)Nc3cc(C(=O)Nc4ccc(S(=O)(=O)O)c5cc(S(=O)(=O)O)cc(S(=O)(=O)O)c45)ccc3C)c2)c1	6.7*!
CC1=CC(=C2C(=O)NC(=O)NC2=O)C=C(C)N1CCN1CCOCC1	101
COC(=O)c1ccccc1NC(=O)c1cc2cccnc2n(C)c1=O	91
CCCC(Nc1ccccn1)n1nnc2ccccc21 (centres undefined)	95
COC(=O)C1=CCCN(C)C1	95
CCCOc1ccc(C2C(C(=O)/C=C/c3ccco3)=C(O)C(=O)N2CCCN2CCOCC2)cc1 (centres undefined)	101
Oc1ccc2nnc3c(Br)cnn3c2c1	41*
O=C1CCCN2C(=N1)SC(=S)N2CN1CC2CC(C1)c1cccc(=O)n1C2 (centres undefined)	95
Cn1c(CCNC(=O)c2cccs2)nnc1SCC(=O)N1CCN(c2ccccc2)CC1	92
O=C(CSc1ccccc1)N/N=C/c1ccccc1O	89
CC(C)C(NC(=O)c1ccco1)C(C)C	98
C=CCn1c(-c2ccncc2)n[nH]c1=S	101
CC1=C(C(N)=O)C(/C=C/c2ccccc2)n2ncnc2N1 (centres undefined)	29*
CCOC(=O)/C(C#N)=C/N1CCCC1c1cccs1 (centres undefined)	92
CCN(CC)Cc1c(O)ccc2c1O/C(=C\c1ccccc1Cl)C2=O	51*
CC1CCN(CCCC(=O)c2ccc(F)cc2)CC1	96
CCOC(=O)c1ccc(NC(=O)c2ccc(-c3ccc(F)cc3)o2)cc1	101
COc1ccc(OCC(O)CNC(=O)Nc2cc(F)ccc2C)cc1 (centres undefined)	95
CCc1c(C)c2ccc(O)c(CN(C)C)c2oc1=O	92
Cc1ccc2nc(SCC(=O)N(C)c3ccccc3)nc(=O)n2c1	98
O=C(NCCc1cnc[nH]1)NC12CC3CC(CC(C3)C1)C2	93
CC(=O)[C@H]1CC[C@H]2[C@@H]3CC[C@H]4C[C@](C)(O)CC[C@]4(C)[C@H]3CC[C@]12C	99
Cc1cc(I)ccc1NC(=O)c1ccccc1N(C)S(C)(=O)=O	96
Cc1nnc(C)n1N1C(=O)c2cccc3cccc(c23)C1=O	88
SMILES	RVFV N-RNA FP
Cc1oc(C(C)(C)C)cc1-c1cc(NC(=O)C2CCC2)n(-c2ccc(I)cc2)n1	96
NC(=O)NO	93
Cc1ccc(NC2=NCCS2)cc1Cl	92
CCCCc1cc(=O)oc2c(CN(C)C)c(O)ccc12	92
O=C(CC1CC(=O)Oc2ccccc21)NCc1ccccc1 (centres undefined)	97
O=C(Cc1c(F)cccc1Cl)NCC1CCCO1 (centres undefined)	96
C[C@H](N)CN1CCc2ccc(Br)cc21	72*
Cc1cncc2cccc(S(=O)(=O)N3CCCN(C(=O)CN)C[C@H]3C)c12	96
CCCN1CCC2(CC1)C1CN(CCC)CC=C1C(C#N)=C(N)C2(C#N)C#N (centres undefined)	54*
CCS(=O)(=O)Nc1ccc(C(=O)Nc2cc(C)ccc2OC)cc1	97
COCc1[nH]c(=S)[nH]c(=O)c1C	91
Brc1ccc(-c2nnc3sc(CN4CCc5ccccc54)cn23)cc1	93
CCC(=O)NNc1nc2c(C)c(C)ccc2s1	91
O=C(Cn1cnc2c(nnn2Cc2ccc(Cl)cc2)c1=O)NCc1ccc2c(c1)OCO2	88
CC(=O)Nc1cccc(C(=O)OCc2ccccc2)c1	91
CC[C@@]1(O)C(=O)OCc2c1cc1n(c2=O)Cc2cc3c(CN(C)C)c(O)ccc3nc2-1	44*
Cc1ccccc1C(OCCN(C)C)c1ccccc1 (centres undefined)	102
Cc1noc(C(F)(F)F)c1-c1nc(-c2ccccc2)no1	97
Cc1cc(OCC(=O)C(C)(C)C)c2c3c(c(=O)oc2c1)CCCC3	96
O=C(CCCN1CCC(O)(c2ccc(Cl)cc2)CC1)c1ccc(F)cc1	101
COc1ccc(N2CC(NC(=O)NCc3ccc4c(c3)OCO4)CC2=O)cc1OC (centres undefined)	96
Cc1ccc(N2C(=O)c3cccc4c(N5CCN(C)CC5)ccc(c34)C2=O)c2cccnc12	55*
CN(C)Cc1c(O)ccc2c1O/C(=C\c1ccccc1)C2=O	48*
CCC(C)NC(=O)c1cnc2n(c1=O)CCS2 (centres undefined)	91
C/C=N/N=C1/NC(=O)C(CC(=O)Nc2cccc(C)c2C)S1 (centres undefined)	101
SMILES	RVFV N-RNA FP
O=C(O)c1ccc2c3c(cccc13)C(=O)N(c1ccccc1O)C2=O	97
C=CCNC(=O)c1ccc(OCCCC)cc1	95
COc1ccc(N=Cc2c(O)n(C3CCCCC3)c(=O)n(C3CCCCC3)c2=O)cc1	104
CS(=O)(=O)Nc1cccc(-c2nc3cccnc3s2)c1	96
CCOC(=O)C1CCN(c2ccccc2CN2CCC(c3ccccc3OC)CC2)CC1	102
C=CCSC1=N/C(=C\c2ccc(-c3ccc(F)cc3)o2)C(=O)S1	97
Cc1cccc(-c2noc(-c3ccccc3C(=O)NCc3cccnc3)n2)c1	98
CC1(C)[C@H](C(=O)O)N2C(=O)C[C@H]2S1(=O)=O	99
CNC1(C)C2CCC(C2)C1(C)C (centres undefined)	89
O=S(=O)(Nc1ccc(N2CCN(c3ncccc3C(F)(F)F)CC2)nc1)c1ccc(Cl)cc1	97
Cc1cccc(NC(=O)c2cccc(C)c2)c1	87
COc1ccc(/C=C2\SC(=S)N(CCCCCC(=O)N3CCN(C)CC3)C2=O)cc1	99
CC(Sc1ccc2nnc(-c3cccnc3)n2n1)C(=O)O (centres undefined)	100
O=C(O)CSc1nnc2n1-c1ccc(Cl)cc1NN2	56*
Fc1ccc2nc(N3CCc4ccccc4C3)sc2c1	96
CC(=O)NCC(c1cccs1)N1CCc2ccccc21 (centres undefined)	91
CCN(CC)/C(C)=N/S(=O)(=O)c1ccc(Cl)cc1	108
CC1CCN(Cc2c(O)ccc3c2O/C(=C\c2ccccc2)C3=O)CC1	56*
CCNS(=O)(=O)c1cc(S(C)(=O)=O)ccc1Cl	104
Cc1ccc(S(=O)(=O)Nc2cccc3ccc(-n4nc(C)cc4C)nc23)cc1	97
COc1cc(NC(C)CCCN)c2ncccc2c1 (centres undefined)	95
Cn1nc(C(F)(F)F)c2cc(C(=O)O)sc21	96
CCCC(=O)ON1C(=O)c2cccc3cccc(c23)C1=O	98
O=C1c2cccc3c(Cl)ccc(c23)C(=O)N1c1ccccn1	89
O=S(=O)(c1ccccc1)c1nc(-c2ccccc2)oc1N1CCCC1	93
CSc1sc(C(=O)OC(C)C)c2c1C(=O)CC(C)(C)C2	94
NC(CO)C(=O)N/N=C/c1ccc(O)c(O)c1O (centres undefined)	51*
CSc1ccccc1C(=O)NCc1n[nH]c(=O)c2ccccc12	88
